# Results published in PubChem BioAssay (EPA / NIEHS).
# The source holds several records for some structures; these can differ, active in one and inactive in another. Active and inactive are the calls of the source. Rule for the calls: active = hit-call score of the fitted dose curve at least 0.9, where 1 is the maximum; inactive = score below 0.9.
# How the values were obtained:
# Settings in all cases: primary human lung fibroblasts
# [1] = read-out: Collagen IV, COL4A1 (gene 1282); test: BSK_MyoF_CollagenIV: BioMAP Diversity Plus: MyoF Assay for Collagen IV Biomarker Activity (AID 2284247)
# Procedure, shortened: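 Human lung fibroblast system, 24 h chemical exposure. Endpoint: Collagen IV by ELISA, upward fit vs DMSO.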
# [2] = read-out: Plasminogen activator inhibitor-1 (PAI1), SERPINE1 (gene 5054); test: BSK_MyoF_PAI1: BioMAP Diversity Plus: MyoF Assay for Plasminogen activator inhibitor-1 (PAI1) Biomarker Activity (AID 2284256);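 for outcome: PAI-1 protein level measured by ELISA in fibroblast cultures; PAI-1 read 24 h after compound addition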
# Procedure, shortened: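 Primary human lung fibroblasts are dosed and incubated 24 h. PAI-1 is then measured by ELISA, while parallel cultures undergo SRB staining for overt cytotoxicity. Increases over DMSO define activity.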
# [3] = read-out: Interleukin-8 (IL8), CXCL8 (gene 3576); test: BSK_MyoF_IL8: BioMAP Diversity Plus: MyoF Assay for Interleukin-8 (IL8) Biomarker Activity (AID 2284261)
# Procedure, shortened: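 IL-8 levels were measured by ELISA in human lung fibroblasts harvested 24 h after compound addition. Responses were analysed as gain of signal over the DMSO baseline.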
# Decorin, DCN (gene 1634) = test: BSK_MyoF_Decorin: BioMAP Diversity Plus: MyoF Assay for Decorin Biomarker Activity (AID 2284265)
# Procedure, shortened: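 Compound is added to lung fibroblast cultures; cells incubate 24 h; decorin is then measured by ELISA; the response is analysed upward against DMSO controls.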
SMILES,outcome [1],outcome [2],outcome [3],"outcome (Decorin, DCN (gene 1634))",AC50 [2],"AC50 (Decorin, DCN (gene 1634))",AC50 [3]
CCN1CN(CC)CN(CC)C1,inactive,inactive,inactive,inactive,–,–,–
CCOC(=O)/C=C\C(=O)OCC,inactive,inactive,inactive,inactive,–,–,–
Oc1c(Cl)cc(Cl)c(Cl)c1Cl,inactive,–,inactive,–,28.3 µM (active),37.4 µM (active),–
CCCCCCCCC(CO)CCCCCC (stereo not given),inactive,inactive,inactive,inactive,–,–,–
O=C1CCCCCCCCCCC1,inactive,inactive,inactive,inactive,–,–,–
O=C(Cl)c1c(Cl)c(Cl)c(C(=O)Cl)c(Cl)c1Cl,inactive,inactive,inactive,inactive,–,–,–
COc1ccc(C(=O)/C(Br)=C\C(=O)O)cc1,inactive,inactive,inactive,inactive,–,–,3.97 µM (active)
COC(OC)(C(=O)c1ccccc1)c1ccccc1,inactive,inactive,inactive,inactive,–,–,–
CCCCCC1=CCCC1=O,inactive,inactive,inactive,inactive,–,–,–
CCCCCCCO,inactive,inactive,inactive,inactive,–,–,–
C=CCCCCCCCCC=O,inactive,inactive,inactive,inactive,–,–,–
